Bioassay records deposited in PubChem by National Center for Advancing Translational Sciences (NCATS).
Hits are enriched below; roughly 9.5% of the tested compounds scored in any of these assays.
SARS PLP yeast: SARS-CoV PLP inhibition in yeast. S. cerevisiae expressing SARS-CoV PLpro, growth rescue. Potency, µM (series often up to 32.9 µM), for the others: at the top dose activity, positive = growth rescue, hits mostly activators. 330,000 compounds, 0.19% hits. AID 485353; further: 0% is about no effect; nearly all actives have a fitted effect of over 55% in size
NS1 function inh: inhibitors of influenza NS1 protein function; 270,000 compounds, 0.4% hits; AID 2326; Potency, µM (top dose mostly 46.1 µM), for inactives: top-dose activity, positive = more growth; further: actives are rising curves; nearly all actives have a fitted effect of over 50% in size
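Compounds were scored for reversing the slow growth caused by influenza A NS1 in S. cerevisiae, measured by optical density at 600 nm. Assay medium contained 2% galactose at pH 6.0; NS1-free yeast of the same strain were the positive control.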
RE007 growth inh: less growth of the S. pombe RE007 Vpr strain; 360,000 compounds, 0.21% hits; Potency, µM (highest dose often 92.2 µM), for inactives: top-dose activity change, negative = less growth, most hits filed as inhibitors; AID 651644; S. pombe RE007 Vpr strain, BacTiter-Glo ATP luminescence, 24 h; active means well fitted falling curve with a large enough effect; inconclusive means small, poorly fitted or top-dose-only effect; inactive means no such curve, though single readings can be large or run the other way; further: on the % scale 0 is the no-effect control and ±100 the full control effect; nearly all actives have a fitted effect of over 50% in size
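Fission yeast RE007 carrying one integrated HIV-1 vpr copy, seeded at OD 0.01 in PMG+AL medium with 23 nL pinned compound. Grown 24 h at 30 degrees; viability read by BacTiter-Glo luminescence after 5 min.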
Pf growth 48h: inhibits P. falciparum growth in the first generation, 48 h; Potency, µM (series often up to 28.7 µM), without a hit: at the top dose activity change, negative = inhibition, usual class: inhibitors; P. falciparum luciferase growth in erythrocytes, 48 h; 310,000 compounds, 5.9% hits; AID 504832; active means well fitted inhibition curve with a large enough effect; inconclusive means small, poorly fitted or top-dose-only effect, or another doubt; inactive means no such curve, though single readings can be large or run the other way; further: on the % scale 0 is the no-effect control and ±100 the full control effect
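Luciferase-expressing P. falciparum in infected erythrocytes (2% hematocrit, 0.1% parasitemia final) in RPMI 1640/0.5% Albumax were exposed to compound for 48 hours at 37 C, 5% CO2; growth read as luminescence.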
Pf growth 96h: inhibits malaria parasite growth, 96 h. Potency, µM (highest dose often 28.7 µM), for the others: at the top dose activity change, negative = inhibition, actives largely listed as inhibitors. P. falciparum luciferase reporter growth, 96 h. AID 504834. 320,000 compounds, 6.9% hits; active means well fitted inhibition curve with a large enough effect; inconclusive means small, poorly fitted or top-dose-only effect, or another doubt; inactive means no such curve, though single readings can be large or run the other way; further: on the % scale 0 is the no-effect control and ±100 the full control effect
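P. falciparum expressing integrated firefly luciferase grown in erythrocytes (2% hematocrit, 0.05% parasitemia final) with compounds for 96 hours at 37 C, 5% CO2. Growth inhibition read as loss of luminescence after adding luciferase detection reagent.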
Active calls of the source: *; [ ] = remark or other dose. Unless noted, the call rests on the fitted dose curve. Potency means the concentration at half of the fitted maximal effect.

Results for CC(=O)N1N=C(c2ccccc2)CC1c1ccccc1[N+](=O)[O-] (stereo not given) ?
SARS PLP yeast: 18%; NS1 function inh: -1%; RE007 growth inh: -19%; Pf growth 48h: inconclusive; Pf growth 96h: -9%

What do the screens show for `C=CCn1c(Oc2ccc(C=O)cc2OCC)nc2c1c(=O)n(C)c(=O)n2C`?
SARS PLP yeast: 0%; NS1 function inh: 5%; RE007 growth inh: -7%; Pf growth 48h: 0%[0.00184 µM]; Pf growth 96h: 28%

Results for CCC(=O)N1CCc2cc(Br)cc(S(=O)(=O)N3CCCC(C(=O)NC(C)(C)C)C3)c21 (stereo not given) ?
SARS PLP yeast: -1%; NS1 function inh: 7%; RE007 growth inh: -5%; Pf growth 48h: 1.2µM*; Pf growth 96h: inconclusive

How did Cc1cc(C)c(C(=O)COC(=O)c2cc([N+](=O)[O-])ccc2N2CCOCC2)cc1C do in these assays?
SARS PLP yeast: -7%; RE007 growth inh: 21%; Pf growth 48h: 10µM*; Pf growth 96h: inconclusive

How did COc1ccc(NC2CCCN(C(=O)C3=NN(C)C(=O)CC3)C2)cc1OC (stereo not given) do in these assays?
SARS PLP yeast: -1%; NS1 function inh: 2%; RE007 growth inh: 3%; Pf growth 48h: 17%; Pf growth 96h: -25%

How did COc1ccc(-n2nc(C(=O)NCC(=O)NC(C)C)c3ccccc3c2=O)cc1 do in these assays?
SARS PLP yeast: 1%; NS1 function inh: 9%; RE007 growth inh: -10%; Pf growth 48h: -17%; Pf growth 96h: 21%

What do the screens show for `COC(=O)c1ccc(NC(=O)c2ccc(NS(=O)(=O)c3cccc4cccnc34)cc2)cc1`?
SARS PLP yeast: -3%; NS1 function inh: 0%; RE007 growth inh: 4%; Pf growth 48h: 3%; Pf growth 96h: 23%

What do the screens show for `O=C(OCCCOC(=O)c1ccc([N+](=O)[O-])o1)c1ccc([N+](=O)[O-])o1`?
RE007 growth inh: -10%; Pf growth 48h: 13µM*; Pf growth 96h: 6%

Results for COc1ccc(-c2[nH]ncc2CN(C)C(C)c2ccon2)c(OC)c1 (stereo not given) ?
SARS PLP yeast: 2%; NS1 function inh: -5%; RE007 growth inh: 7%; Pf growth 48h: 0%; Pf growth 96h: inconclusive

What do the screens show for `Cc1ccc(-c2cc(C(=O)NC3=NCCS3)c3cc(Br)ccc3n2)o1`?
SARS PLP yeast: 13%; NS1 function inh: inconclusive; Pf growth 48h: 9.3µM*; Pf growth 96h: -7%

How did COC(=O)[C@]1(Cc2ccccc2)N[C@H](c2ccc(-c3ccccc3)cc2)[C@@H]2C(=O)N(C)C(=O)[C@@H]21 do in these assays?
SARS PLP yeast: -5%; RE007 growth inh: -1%; Pf growth 48h: inconclusive; Pf growth 96h: inconclusive

Results for O=C1C=C(OCCF)CC(c2cccc([N+](=O)[O-])c2)O1 (stereo not given) ?
RE007 growth inh: 0%

How did Cc1ccc(-c2ccc(=O)n(Cc3c(F)cccc3Cl)n2)cc1 do in these assays?
SARS PLP yeast: 0%; NS1 function inh: -6%; RE007 growth inh: 17%; Pf growth 48h: 13µM*; Pf growth 96h: 5%

Results for Cc1ccc(OCCN2CCN(C(=O)CCC(=O)Nc3nnc(C(C)C)s3)CC2)cc1 ?
SARS PLP yeast: 12%; NS1 function inh: -17%; RE007 growth inh: -18%; Pf growth 48h: 10µM*; Pf growth 96h: 2.9µM*

How did CC(C)(CO[C@H]1C[C@H]2CC[C@@]1(C)C2(C)C)[N+](=O)[O-] do in these assays?
NS1 function inh: 3%

What do the screens show for `O=[N+]([O-])c1cc([N+](=O)[O-])c(Oc2ccc(Cl)c3cccnc23)cc1NN1CCCCC1`?
SARS PLP yeast: -4%; NS1 function inh: -14%; RE007 growth inh: -2%; Pf growth 48h: inconclusive; Pf growth 96h: 1.5µM*

Results for COc1cc([N+](=O)[O-])ccc1NC(=O)CN(C)C ?
SARS PLP yeast: 3%; NS1 function inh: -14%; RE007 growth inh: -7%; Pf growth 48h: -10%; Pf growth 96h: 34%

What do the screens show for `CCC1=C[C@@H]2CN(C1)Cc1c([nH]c3ccccc13)[C@@](C(=O)OC)(c1cc3c(cc1OC)N(C)[C@@H]1[C@@](O)(C(=O)OC)[C@H](OC(C)=O)[C@]4(CC)C=CCN5CC[C@]31[C@@H]54)C2`?
Pf growth 48h: 0.48µM*; Pf growth 96h: 0.85µM*

What do the screens show for `Cc1c(N)cc(S(=O)(=O)O)cc1NC(=O)c1cccc([N+](=O)[O-])c1`?
RE007 growth inh: 13%

Results for COc1ccc(CN(C(=O)c2ccc3c(c2)OCCO3)C(C(=O)NC2CCCCC2)c2ccc3ncccc3c2)cc1 (stereo not given) ?
SARS PLP yeast: 1%; NS1 function inh: 20%; RE007 growth inh: -11%; Pf growth 48h: inconclusive; Pf growth 96h: 9.3µM*

How did O=C(COc1coc(CN2CCN(c3cccc(Cl)c3)CC2)cc1=O)NC1CCCC1 do in these assays?
SARS PLP yeast: 2%; RE007 growth inh: -4%; Pf growth 48h: 9.3µM*; Pf growth 96h: inconclusive

What do the screens show for `CCOC(=O)CSc1ccc(C(=O)N2CCC3(CC2)OCCO3)cc1[N+](=O)[O-]`?
SARS PLP yeast: 5%; NS1 function inh: -4%; RE007 growth inh: 25%; Pf growth 48h: inconclusive; Pf growth 96h: 7.4µM*

Results for O=C(O)C/C(=C\c1ccccc1)C(=O)O ?
NS1 function inh: -2%

What do the screens show for `CCCc1cc(=O)oc2cc(C)cc(OCC(=O)Nc3cccnc3)c12`?
SARS PLP yeast: -2%; NS1 function inh: 10%; RE007 growth inh: 4%; Pf growth 48h: 0.15µM*; Pf growth 96h: 0.093µM*

What do the screens show for `Cc1n[nH]c(C)c1S(=O)(=O)N1CCCC(C(=O)N2CCN(c3ccc(Cl)cc3)CC2)C1` (stereo not given)?
SARS PLP yeast: 5%; NS1 function inh: 3%; RE007 growth inh: -1%; Pf growth 48h: 6.6µM*; Pf growth 96h: 1%

What do the screens show for `O=C(CSc1nc2ccccc2[nH]1)NCc1ccc2c(c1)OCO2`?
SARS PLP yeast: -4%; NS1 function inh: 4%; RE007 growth inh: -10%; Pf growth 48h: 16%; Pf growth 96h: 4.1µM*

How did CCCOC1CCCN(Cc2nc(-c3cnccn3)no2)C1 (stereo not given) do in these assays?
SARS PLP yeast: -1%; NS1 function inh: 2%; RE007 growth inh: -9%; Pf growth 48h: 41%; Pf growth 96h: 10µM*

What do the screens show for `O=C(N/C(=C/c1ccc(F)cc1)C(=O)N1CCOCC1)c1ccco1`?
RE007 growth inh: 2%

Results for CCOC(=O)C1=C(COC(=O)c2cc(S(=O)(=O)N3CCOCC3)ccc2F)NC(=O)NC1C (stereo not given) ?
RE007 growth inh: 15%

How did Cc1ccc2[nH]c(=O)c(C(c3nnnn3Cc3ccccc3)N3CCc4ccccc43)cc2c1 (stereo not given) do in these assays?
SARS PLP yeast: 6%; NS1 function inh: 9%; RE007 growth inh: 7%

Results for COc1ccc(C(=O)NCC(c2ccco2)N2CCCC2)cc1S(=O)(=O)N1CCCCC1C (stereo not given) ?
SARS PLP yeast: 4%; RE007 growth inh: -24%; Pf growth 48h: inconclusive; Pf growth 96h: 5.2µM*

How did Cn1cc(O)nc1NC(=O)Nc1cccc(Cl)c1 do in these assays?
Pf growth 48h: 39%; Pf growth 96h: -13%

Results for O=C1c2ccccc2C(O)(O)[C@@]1(O)[C@]1(O)C(=O)c2ccccc2C1(O)O ?
NS1 function inh: -3%
